Key:
Experiment in all cases: log2 ratio of Biotin-Ahx-Ub-VS probe labelling (fragment/DMSO); higher = less target engagement (more negative = stronger competition), active = hit call of the paper (q ≤ 0.05, log2 ratio ≤ -1)
Conditions in all cases: compound concentration: 200 uM; treatment time: 3 h
USP42 = target: T1, USP42 (UniProt Q9H9J4)
T1 sequence (whole entry): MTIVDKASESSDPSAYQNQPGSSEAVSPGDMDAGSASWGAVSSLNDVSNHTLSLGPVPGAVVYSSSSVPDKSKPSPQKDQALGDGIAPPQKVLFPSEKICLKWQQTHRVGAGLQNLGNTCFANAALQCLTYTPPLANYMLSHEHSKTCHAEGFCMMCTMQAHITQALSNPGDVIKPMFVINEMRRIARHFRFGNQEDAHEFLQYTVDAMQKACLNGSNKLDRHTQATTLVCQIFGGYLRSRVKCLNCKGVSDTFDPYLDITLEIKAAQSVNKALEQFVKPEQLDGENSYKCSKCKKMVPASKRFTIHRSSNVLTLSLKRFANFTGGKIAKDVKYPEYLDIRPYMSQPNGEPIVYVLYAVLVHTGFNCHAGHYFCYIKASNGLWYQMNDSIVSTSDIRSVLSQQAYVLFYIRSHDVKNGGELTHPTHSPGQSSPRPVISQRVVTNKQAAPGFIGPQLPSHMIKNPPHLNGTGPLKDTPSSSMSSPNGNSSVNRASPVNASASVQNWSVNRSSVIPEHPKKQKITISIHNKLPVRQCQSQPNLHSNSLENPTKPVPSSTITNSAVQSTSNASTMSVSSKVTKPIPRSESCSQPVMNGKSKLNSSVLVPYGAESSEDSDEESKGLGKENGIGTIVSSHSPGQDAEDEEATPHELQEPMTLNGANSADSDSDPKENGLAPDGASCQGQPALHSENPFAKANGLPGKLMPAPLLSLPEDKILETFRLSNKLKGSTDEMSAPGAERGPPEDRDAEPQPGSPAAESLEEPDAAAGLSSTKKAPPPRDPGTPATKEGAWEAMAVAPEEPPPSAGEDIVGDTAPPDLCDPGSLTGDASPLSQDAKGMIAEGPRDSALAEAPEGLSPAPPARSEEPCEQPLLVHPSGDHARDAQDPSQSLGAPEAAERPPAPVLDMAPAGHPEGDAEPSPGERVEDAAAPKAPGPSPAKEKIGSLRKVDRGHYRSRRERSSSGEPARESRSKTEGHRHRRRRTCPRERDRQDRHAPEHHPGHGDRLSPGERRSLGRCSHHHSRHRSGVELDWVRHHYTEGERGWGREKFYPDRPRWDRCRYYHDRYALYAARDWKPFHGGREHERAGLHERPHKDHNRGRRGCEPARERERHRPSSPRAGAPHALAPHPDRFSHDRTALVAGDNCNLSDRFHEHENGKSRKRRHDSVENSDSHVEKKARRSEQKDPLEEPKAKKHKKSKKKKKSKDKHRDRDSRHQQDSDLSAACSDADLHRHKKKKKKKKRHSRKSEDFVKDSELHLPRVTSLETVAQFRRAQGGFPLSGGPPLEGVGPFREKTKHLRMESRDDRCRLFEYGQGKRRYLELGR
Method in brief: (§1)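 Fragment (200 µM) or vehicle was incubated for 3 h with triplicate HEK293T lysate samples of 495 µg, which were then treated with Biotin-Ahx-Ub-VS at 0.5 µM final for 1 h. Labelled DUBs were enriched on NeutrAvidin, digested with LysC and trypsin, and analysed by diaPASEF LC-MS/MS. Values are average log2 fragment/vehicle ratios from an unpaired t-test on global-median-normalised Spectronaut label-free quantities, using proteins with ≥2 unique peptides.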

USP46 = USP46 (UniProt P62068)
Sequence of USP46 (P62068 whole entry): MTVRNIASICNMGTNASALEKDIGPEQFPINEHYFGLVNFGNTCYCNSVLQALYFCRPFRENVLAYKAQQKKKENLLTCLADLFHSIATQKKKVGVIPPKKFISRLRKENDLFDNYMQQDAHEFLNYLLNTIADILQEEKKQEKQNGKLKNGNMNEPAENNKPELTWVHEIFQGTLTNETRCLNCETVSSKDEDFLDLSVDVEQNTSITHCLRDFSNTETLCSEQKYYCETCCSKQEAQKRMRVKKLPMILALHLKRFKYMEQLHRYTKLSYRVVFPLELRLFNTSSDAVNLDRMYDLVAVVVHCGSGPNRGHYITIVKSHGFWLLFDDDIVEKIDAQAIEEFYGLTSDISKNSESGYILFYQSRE
Method in brief: as §1

USP47 = target: T2, USP47 (UniProt Q96K76)
T2 sequence (whole entry): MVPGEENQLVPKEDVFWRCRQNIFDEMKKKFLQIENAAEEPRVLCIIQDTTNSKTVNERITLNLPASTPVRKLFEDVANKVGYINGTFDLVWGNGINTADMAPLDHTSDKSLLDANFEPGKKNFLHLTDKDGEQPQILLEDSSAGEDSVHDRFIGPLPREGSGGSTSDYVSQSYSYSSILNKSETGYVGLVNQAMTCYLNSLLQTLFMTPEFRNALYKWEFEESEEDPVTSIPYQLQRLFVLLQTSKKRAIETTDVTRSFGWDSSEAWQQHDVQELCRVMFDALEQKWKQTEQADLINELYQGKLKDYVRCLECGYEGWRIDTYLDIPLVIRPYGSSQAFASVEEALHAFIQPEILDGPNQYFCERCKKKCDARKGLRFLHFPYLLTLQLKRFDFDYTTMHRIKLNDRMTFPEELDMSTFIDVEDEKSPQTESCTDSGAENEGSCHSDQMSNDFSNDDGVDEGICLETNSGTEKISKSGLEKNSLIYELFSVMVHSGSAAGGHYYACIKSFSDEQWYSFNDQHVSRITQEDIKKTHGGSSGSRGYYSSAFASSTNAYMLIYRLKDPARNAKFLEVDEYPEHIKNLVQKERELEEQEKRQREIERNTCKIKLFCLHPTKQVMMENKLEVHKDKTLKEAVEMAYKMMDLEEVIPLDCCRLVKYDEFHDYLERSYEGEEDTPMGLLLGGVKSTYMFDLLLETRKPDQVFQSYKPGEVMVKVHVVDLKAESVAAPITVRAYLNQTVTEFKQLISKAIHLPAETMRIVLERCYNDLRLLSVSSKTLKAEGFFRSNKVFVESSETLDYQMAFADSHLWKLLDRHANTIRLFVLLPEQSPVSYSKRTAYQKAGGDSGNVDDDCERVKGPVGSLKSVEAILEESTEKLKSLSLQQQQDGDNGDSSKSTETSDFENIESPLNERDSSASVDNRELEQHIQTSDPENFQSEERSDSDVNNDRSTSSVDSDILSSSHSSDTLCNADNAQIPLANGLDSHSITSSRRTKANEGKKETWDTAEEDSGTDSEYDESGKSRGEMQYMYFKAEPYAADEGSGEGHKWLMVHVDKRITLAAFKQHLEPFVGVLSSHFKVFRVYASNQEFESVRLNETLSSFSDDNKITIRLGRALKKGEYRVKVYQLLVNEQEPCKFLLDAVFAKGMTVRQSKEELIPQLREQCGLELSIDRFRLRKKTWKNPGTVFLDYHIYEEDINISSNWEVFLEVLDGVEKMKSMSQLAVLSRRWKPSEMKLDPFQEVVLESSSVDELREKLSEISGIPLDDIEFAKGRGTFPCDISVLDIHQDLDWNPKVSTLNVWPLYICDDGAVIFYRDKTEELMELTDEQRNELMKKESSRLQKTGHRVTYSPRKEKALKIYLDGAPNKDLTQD
Method in brief: as §1

USP48 = target: T3, USP48 (UniProt Q86UV5)
T3 sequence (whole entry): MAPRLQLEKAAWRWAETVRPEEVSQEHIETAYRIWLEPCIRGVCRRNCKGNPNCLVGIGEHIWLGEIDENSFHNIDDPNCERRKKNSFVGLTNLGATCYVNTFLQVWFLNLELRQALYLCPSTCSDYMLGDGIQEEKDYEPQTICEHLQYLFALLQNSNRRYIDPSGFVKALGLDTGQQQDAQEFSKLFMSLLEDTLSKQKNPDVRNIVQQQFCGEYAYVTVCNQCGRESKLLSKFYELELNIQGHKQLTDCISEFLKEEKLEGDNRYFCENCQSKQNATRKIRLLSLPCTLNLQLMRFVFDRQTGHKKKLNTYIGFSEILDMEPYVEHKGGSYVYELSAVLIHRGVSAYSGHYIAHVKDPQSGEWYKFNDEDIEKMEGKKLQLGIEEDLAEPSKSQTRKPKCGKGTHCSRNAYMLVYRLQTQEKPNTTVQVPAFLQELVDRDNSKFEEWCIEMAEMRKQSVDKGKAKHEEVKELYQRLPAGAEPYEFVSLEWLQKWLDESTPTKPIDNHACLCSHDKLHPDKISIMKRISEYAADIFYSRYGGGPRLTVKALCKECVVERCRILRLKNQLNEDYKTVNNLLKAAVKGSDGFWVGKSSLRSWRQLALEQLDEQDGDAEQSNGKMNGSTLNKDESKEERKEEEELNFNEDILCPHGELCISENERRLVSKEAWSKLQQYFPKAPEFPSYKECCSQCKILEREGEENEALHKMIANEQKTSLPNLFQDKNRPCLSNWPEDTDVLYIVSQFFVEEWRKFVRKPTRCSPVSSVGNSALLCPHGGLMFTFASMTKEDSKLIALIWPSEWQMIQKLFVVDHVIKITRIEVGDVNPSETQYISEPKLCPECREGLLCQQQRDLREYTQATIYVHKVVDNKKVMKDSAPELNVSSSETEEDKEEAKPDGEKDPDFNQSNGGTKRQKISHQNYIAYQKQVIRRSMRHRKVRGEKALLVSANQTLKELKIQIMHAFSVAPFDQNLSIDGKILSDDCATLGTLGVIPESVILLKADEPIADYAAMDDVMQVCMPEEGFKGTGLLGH
Method in brief: as §1

USP5 = target: T4, USP5 (UniProt P45974)
T4 sequence (whole entry): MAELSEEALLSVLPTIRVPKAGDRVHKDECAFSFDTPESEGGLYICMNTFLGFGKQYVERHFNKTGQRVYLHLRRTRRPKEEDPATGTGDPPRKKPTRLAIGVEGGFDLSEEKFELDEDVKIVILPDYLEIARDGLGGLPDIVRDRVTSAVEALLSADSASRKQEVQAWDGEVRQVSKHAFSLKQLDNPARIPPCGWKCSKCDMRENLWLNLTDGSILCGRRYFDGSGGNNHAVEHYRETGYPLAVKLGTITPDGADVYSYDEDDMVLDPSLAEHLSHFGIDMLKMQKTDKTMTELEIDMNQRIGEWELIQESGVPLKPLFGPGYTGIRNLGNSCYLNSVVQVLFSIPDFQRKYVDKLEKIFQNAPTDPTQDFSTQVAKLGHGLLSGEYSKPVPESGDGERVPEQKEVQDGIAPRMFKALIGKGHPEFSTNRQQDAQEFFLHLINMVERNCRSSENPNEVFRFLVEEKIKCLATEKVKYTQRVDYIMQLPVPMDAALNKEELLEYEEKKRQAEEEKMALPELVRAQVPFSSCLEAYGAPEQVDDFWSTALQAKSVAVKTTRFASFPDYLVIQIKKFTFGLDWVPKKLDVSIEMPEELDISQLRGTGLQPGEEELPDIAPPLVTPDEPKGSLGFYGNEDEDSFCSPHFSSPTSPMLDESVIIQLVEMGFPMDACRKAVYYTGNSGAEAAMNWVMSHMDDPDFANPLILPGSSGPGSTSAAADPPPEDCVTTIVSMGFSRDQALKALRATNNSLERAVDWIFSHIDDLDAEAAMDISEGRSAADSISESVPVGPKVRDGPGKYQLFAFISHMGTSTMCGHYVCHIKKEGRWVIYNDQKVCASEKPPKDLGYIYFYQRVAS
Method in brief: as §1

USP54 = USP54 (UniProt Q70EL1)
Method in brief: as §1

USP7 = USP7 (UniProt Q93009)
Sequence of USP7 (Q93009 whole entry, looked up): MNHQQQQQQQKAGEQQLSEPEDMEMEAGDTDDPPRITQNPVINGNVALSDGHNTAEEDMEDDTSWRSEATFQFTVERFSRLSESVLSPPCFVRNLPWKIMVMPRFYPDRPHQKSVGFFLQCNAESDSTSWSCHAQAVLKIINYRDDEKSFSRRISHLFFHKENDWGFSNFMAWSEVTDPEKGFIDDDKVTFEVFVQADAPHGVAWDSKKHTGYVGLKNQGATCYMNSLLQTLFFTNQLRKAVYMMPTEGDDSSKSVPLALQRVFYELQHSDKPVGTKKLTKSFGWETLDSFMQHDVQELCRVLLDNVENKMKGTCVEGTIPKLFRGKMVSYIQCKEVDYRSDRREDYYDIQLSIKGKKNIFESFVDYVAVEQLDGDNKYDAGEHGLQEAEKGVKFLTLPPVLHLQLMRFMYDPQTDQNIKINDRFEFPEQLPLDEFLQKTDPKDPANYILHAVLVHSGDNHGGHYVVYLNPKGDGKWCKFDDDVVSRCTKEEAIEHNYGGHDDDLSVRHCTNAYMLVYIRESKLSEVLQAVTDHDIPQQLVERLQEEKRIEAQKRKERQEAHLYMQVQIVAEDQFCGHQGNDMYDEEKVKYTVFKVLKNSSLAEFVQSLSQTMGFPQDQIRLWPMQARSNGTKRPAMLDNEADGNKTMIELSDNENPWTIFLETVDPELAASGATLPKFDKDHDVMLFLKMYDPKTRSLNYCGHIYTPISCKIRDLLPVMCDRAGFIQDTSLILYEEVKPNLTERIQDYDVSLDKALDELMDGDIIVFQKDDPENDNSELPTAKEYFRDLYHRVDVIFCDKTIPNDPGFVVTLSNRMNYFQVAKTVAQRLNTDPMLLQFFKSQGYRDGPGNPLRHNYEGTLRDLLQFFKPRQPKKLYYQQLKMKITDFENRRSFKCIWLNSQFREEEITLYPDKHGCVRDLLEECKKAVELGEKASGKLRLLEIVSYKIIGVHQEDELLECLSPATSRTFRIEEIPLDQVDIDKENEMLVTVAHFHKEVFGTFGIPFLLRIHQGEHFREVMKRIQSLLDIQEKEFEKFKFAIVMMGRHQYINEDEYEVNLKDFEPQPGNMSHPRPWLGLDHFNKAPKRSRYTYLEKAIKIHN
Method in brief: as §1

USP8 = target: T5, USP8 (UniProt P40818)
T5 sequence (whole entry): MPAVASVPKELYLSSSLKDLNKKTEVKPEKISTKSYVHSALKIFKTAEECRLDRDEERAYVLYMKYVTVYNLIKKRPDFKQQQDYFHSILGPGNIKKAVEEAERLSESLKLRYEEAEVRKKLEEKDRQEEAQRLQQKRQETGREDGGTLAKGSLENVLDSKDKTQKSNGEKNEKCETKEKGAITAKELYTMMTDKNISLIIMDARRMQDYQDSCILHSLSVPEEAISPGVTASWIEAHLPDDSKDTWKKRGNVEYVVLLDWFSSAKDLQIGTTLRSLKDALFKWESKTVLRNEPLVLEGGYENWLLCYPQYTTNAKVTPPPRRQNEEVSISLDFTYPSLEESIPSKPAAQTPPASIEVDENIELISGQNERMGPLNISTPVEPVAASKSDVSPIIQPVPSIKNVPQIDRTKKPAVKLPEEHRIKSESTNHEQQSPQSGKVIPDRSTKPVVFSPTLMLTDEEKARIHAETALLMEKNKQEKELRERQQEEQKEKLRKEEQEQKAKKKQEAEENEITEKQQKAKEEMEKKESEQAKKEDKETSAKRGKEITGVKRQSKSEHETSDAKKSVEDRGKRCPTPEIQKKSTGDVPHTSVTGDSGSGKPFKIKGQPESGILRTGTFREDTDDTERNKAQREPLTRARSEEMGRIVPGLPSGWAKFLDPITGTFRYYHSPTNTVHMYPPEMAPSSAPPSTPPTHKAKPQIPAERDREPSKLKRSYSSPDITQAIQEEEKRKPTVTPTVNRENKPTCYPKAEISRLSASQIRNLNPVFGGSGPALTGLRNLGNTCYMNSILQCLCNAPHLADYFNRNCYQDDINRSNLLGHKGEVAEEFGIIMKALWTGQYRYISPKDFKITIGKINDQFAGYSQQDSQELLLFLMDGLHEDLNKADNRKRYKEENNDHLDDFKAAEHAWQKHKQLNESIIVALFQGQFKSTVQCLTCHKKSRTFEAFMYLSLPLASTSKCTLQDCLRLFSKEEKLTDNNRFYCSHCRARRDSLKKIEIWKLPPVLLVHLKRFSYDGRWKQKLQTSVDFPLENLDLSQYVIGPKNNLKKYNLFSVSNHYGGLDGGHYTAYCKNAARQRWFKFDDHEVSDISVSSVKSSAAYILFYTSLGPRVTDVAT
Method in brief: as §1

USP9X = USP9X (UniProt Q93008)
Sequence of USP9X (Q93008 whole entry): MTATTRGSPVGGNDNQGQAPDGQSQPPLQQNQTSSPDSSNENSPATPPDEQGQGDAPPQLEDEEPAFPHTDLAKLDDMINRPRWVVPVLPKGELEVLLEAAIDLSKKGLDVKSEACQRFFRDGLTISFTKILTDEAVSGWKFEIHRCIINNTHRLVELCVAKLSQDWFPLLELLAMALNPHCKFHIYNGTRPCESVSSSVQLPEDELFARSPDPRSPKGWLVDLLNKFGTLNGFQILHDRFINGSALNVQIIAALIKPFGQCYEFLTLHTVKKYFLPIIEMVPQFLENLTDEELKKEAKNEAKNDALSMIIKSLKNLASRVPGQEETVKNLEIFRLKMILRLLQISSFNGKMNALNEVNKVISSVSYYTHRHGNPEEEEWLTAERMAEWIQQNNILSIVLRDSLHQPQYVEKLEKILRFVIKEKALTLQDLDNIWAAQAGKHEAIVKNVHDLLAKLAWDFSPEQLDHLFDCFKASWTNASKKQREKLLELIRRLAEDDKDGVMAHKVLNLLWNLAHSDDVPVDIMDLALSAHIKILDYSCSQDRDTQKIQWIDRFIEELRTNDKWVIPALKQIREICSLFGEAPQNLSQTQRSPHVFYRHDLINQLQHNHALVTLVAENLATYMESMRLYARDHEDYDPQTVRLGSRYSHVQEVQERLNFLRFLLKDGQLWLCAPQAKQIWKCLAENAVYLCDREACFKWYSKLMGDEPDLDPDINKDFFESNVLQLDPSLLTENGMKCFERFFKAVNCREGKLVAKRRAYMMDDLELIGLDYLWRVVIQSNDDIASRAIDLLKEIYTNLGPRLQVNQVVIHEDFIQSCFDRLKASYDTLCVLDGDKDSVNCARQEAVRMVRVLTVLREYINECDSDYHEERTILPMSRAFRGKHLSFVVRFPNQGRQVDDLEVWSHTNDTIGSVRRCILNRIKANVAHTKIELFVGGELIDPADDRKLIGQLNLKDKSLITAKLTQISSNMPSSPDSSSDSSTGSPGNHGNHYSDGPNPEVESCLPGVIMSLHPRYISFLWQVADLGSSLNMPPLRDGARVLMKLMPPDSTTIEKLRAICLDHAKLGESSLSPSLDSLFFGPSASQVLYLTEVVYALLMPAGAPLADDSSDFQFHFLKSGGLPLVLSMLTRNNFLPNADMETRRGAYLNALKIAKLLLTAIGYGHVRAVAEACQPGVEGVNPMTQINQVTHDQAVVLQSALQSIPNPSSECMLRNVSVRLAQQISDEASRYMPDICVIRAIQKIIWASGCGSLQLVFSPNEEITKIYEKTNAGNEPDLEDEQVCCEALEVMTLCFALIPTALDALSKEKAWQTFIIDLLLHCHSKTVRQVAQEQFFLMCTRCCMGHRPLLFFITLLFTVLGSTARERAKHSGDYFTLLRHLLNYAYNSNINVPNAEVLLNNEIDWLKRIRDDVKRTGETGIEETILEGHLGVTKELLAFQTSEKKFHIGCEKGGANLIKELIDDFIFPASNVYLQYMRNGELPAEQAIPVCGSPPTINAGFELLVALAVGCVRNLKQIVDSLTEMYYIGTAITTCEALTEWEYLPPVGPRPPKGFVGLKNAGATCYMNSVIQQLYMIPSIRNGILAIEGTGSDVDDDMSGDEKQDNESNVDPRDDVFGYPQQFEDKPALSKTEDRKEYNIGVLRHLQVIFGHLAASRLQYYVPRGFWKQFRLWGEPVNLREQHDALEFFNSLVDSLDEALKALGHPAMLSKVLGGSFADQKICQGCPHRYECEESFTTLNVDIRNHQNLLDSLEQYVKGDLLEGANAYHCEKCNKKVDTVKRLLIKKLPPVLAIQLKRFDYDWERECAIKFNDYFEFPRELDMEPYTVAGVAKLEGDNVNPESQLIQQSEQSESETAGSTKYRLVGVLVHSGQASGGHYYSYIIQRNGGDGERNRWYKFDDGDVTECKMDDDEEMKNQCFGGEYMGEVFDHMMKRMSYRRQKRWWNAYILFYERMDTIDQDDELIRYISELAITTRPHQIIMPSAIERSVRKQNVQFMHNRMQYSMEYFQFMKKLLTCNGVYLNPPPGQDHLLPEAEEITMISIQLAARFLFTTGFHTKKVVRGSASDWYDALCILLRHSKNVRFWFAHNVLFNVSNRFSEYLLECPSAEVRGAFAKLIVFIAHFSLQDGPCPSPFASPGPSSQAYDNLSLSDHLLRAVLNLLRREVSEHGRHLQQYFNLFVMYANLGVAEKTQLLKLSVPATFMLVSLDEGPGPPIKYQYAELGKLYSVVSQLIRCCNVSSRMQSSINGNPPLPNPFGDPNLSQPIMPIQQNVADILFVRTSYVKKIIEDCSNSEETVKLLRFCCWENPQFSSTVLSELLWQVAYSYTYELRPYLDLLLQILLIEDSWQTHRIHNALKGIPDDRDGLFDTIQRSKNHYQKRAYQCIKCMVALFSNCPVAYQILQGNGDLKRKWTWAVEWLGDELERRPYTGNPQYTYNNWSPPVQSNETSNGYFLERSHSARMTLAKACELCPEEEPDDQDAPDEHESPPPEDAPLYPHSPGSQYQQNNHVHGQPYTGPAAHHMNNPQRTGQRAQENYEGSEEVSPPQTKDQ
Method in brief: as §1

UniProt O00487 = target: UniProt O00487
Sequence of UniProt O00487 (O00487 whole entry): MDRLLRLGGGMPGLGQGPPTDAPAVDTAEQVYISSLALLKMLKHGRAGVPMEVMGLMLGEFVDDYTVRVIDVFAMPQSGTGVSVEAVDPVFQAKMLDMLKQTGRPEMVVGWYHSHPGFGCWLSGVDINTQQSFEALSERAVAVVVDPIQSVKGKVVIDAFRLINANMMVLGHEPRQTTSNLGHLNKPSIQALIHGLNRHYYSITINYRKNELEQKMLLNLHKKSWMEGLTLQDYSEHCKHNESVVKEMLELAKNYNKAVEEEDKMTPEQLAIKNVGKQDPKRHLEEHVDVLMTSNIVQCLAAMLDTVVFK
Method in brief: as §1

Measured: log2 ratio of Biotin-Ahx-Ub-VS probe labelling

Cl.O=C(CCl)N1CCc2ncncc2C1
inactive: USP42 0.0472 | USP46 -0.292 | USP47 -0.409 | USP48 -0.0378 | USP5 -0.0354 | USP54 0.253 | USP7 -0.411 | USP8 -0.218 | USP9X -0.425 | UniProt O00487 -0.0759

Source: the supplement of paper PMC11732987, “Enantioselective OTUD7B fragment discovery through chemoproteomics screening and high-throughput optimisation” (Communications Chemistry, 2025)
